Reference: PubChem BioAssay
Calls of active or inactive are those of the source.

What was measured:
[1] = tested on: Plasmodium falciparum Sir2 (PF13_0152, Sir2A); assay: Plasmodium falciparum Sir2A binding compounds – biochemical, small-molecule microarray, 635 nm fluorescence, primary screen (AID 1098); details: fluorescence 635 nm, higher = more signal;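 also: score merges spot fluorescence intensity with its signal-to-noise ratio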
[2] = probe aDKK1 binding to arrayed compounds – biochemical, biotinylated probe, 635/667 nm fluorescence, primary screen (AID 1099); details: small-molecule microarray, higher = more signal;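 also: score merges 667nm spot fluorescence with signal to noise across triplicate slides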
[3] = probe aCHRDL2 binding to arrayed compounds – biochemical, biotinylated probe, 635/667 nm fluorescence, primary screen (AID 1100); details: small-molecule microarray, higher = more signal
[4] = change in splice reporter luminescence, either direction, cell-based, HEK293, spliceosome inhibition project, primary screen (AID 1101); details: HEK293 splicing luciferase reporter, 24 h, higher = more signal, called active from +8 up or from −8 down;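 also: HEK293 cells carrying a splicing-competent luciferase reporter gene; test concentration not given here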
[5] = molecular target: Fibroblast growth factor 10 (Homo sapiens) (UniProt O15520); assay: compounds binding fibroblast growth factor 10 – biochemical, small-molecule microarray, 635 nm fluorescence, primary screen (AID 1102); details: FGF10 binding, fluorescence 635 nm, higher = more signal
[6] = tested on: glycogen synthase kinase-3 (GSK3A per assay name; protocol says GSK3B); assay: compounds binding glycogen synthase kinase-3 – biochemical, small-molecule microarray, 635 nm fluorescence, GSK3A, primary screen (AID 1103); details: fluorescence 635 nm, higher = more signal; also: the record names both GSK3A and GSK3B
[7] = molecular target: Epidermal growth factor receptor (Homo sapiens) (UniProt P00533); assay: compounds binding epidermal growth factor receptor – biochemical, small-molecule microarray, 635 nm fluorescence, primary screen (AID 1104); details: EGFR binding, higher = more signal;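 also: score merges 667 nm emission intensity with spot signal to noise over triplicate slides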
[8] = molecular target: Follistatin-related protein 3 (Homo sapiens) (UniProt O95633); assay: compounds binding follistatin-related protein 3 – biochemical, small-molecule microarray, 635 nm fluorescence, primary screen (AID 1105); details: FSTL3 binding, higher = more signal;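 also: score merges emission near 667 nm and signal to noise per printed spot across three slides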
[9] = molecular target: Dickkopf-related protein 1 (Homo sapiens) (UniProt O94907); assay: small molecules binding DKK1 protein – biochemical, small-molecule microarray, 635 nm fluorescence scan, primary screen (AID 1106); details: higher = more signal;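 also: score merges emission near 667 nm with signal to noise over three replicate slides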
[10] = tested on: Inhibin beta A chain (activin A); assay: small molecules binding activin A – biochemical, small-molecule microarray, 635 nm fluorescence scan, primary screen (AID 1107); details: INHBA, higher = more signal;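 also: mouse activin A protein probed at 4.33 µg/mL on printed slides; score merges bound-protein fluorescence near 667 nm with spot signal-to-noise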
[11] = tested on: Human papillomavirus type 1a protein E7 (residues 44-93); assay: small molecules binding HPV E7 44-93 – biochemical, small-molecule microarray, residues 44-93, 635 nm fluorescence, primary screen (AID 1108); details: fluorescence 635 nm, higher = more signal;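 also: E7 fragment applied at 1 µg/mL in TBST for 1 h at 4 C; score combines spot fluorescence with its signal to noise ratio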
[12] = hepatitis C replication reporter changes, two-sided – Huh7 cells, luciferase reporter, HCV replication inhibitor project, primary screen (AID 1109); details: Huh7 HCV replicon luciferase reporter, 48 h; higher = more signal;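 also: huh7 hepatoma cells harbouring a luciferase neomycin HCV replicon reporter; luciferase luminescence as measure of HCV replicon replication; test concentration not given here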
[13] = molecular target: Left-right determination factor 2 (Homo sapiens) (UniProt O00292); assay: small molecules binding LEFTY2 protein – biochemical, small-molecule microarray, 635 nm fluorescence scan, primary screen (AID 1110); details: higher = more signal
[14] = molecular target: Calmodulin-1 (Homo sapiens) (UniProt P0DP23); assay: small molecules binding calmodulin-1 with EGTA – biochemical, small-molecule microarray, Cy5-labelled CALM1, profiling panel (AID 1111); details: Cy5-CALM1 binding fluorescence, higher = more signal;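 also: labelled calmodulin applied in Tris saline Tween buffer holding calcium plus EGTA and DTT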
[15] = molecular target: Calmodulin-1 (Homo sapiens) (UniProt P0DP23); assay: small molecules binding Ca-loaded calmodulin-1 – biochemical, small-molecule microarray, Cy5-labelled CALM1, plus calcium, artefact control for SMM control-protein annotation, profiling panel (AID 1112); details: Cy5-CALM1 binding fluorescence, higher = more signal;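 also: score merges spot fluorescence with signal to noise from triplicate slides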
[16] = probe aWnt5a binding to arrayed compounds – biochemical, biotinylated probe, 635/667 nm fluorescence, primary screen (AID 1113); details: small-molecule microarray, higher = more signal;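 also: score merges 667 nm fluorescence intensity with signal-to-noise per printed feature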
[17] = probe aShh binding to arrayed compounds – biochemical, biotinylated probe, 635/667 nm fluorescence, primary screen (AID 1114); details: small-molecule microarray, higher = more signal;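 also: probe is biotin-labelled aShh protein from a stem cell growth factor screen; measures binding of labelled protein to compounds printed on the slide; score merges feature fluorescence at 667 nm with signal-to-noise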
[18] = probe aNog binding to arrayed compounds – biochemical, biotinylated probe, 635/667 nm fluorescence, primary screen (AID 1115); details: small-molecule microarray, higher = more signal;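 also: probe is biotinylated aNog protein used at 0.15 µg/mL for 1 h at 4 C; z-score combines 667 nm fluorescence of each spot with its signal to noise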
[19] = molecular target: Torsin-1A-interacting protein 1 (Homo sapiens) (UniProt Q5JTV8); assay: compound microarray binding of lysate hLAP1 – cell lysate, small-molecule microarray, COS7 lysate, 635/667 nm fluorescence, primary screen (AID 1116); details: 635 nm fluorescence, higher = more signal
[20] = molecular target: Alpha-bungarotoxin (Bungarus multicinctus) (UniProt P60615); assay: compounds binding labelled alpha-BTX control protein – biochemical, small-molecule microarray, Alexa647 label, 635/667 nm fluorescence, artefact control for SMM control protein annotation, profiling panel (AID 1117); details: alpha-BTX-A647 binding fluorescence, higher = more signal
Alpha-bungarotoxin (Bungarus multicinctus), sequence (P60615 whole entry, looked up): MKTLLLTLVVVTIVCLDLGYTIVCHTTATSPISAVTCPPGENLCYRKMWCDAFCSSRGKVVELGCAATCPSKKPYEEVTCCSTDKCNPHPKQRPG

Dickkopf-related protein 1 (Homo sapiens), sequence (O94907 whole entry, looked up): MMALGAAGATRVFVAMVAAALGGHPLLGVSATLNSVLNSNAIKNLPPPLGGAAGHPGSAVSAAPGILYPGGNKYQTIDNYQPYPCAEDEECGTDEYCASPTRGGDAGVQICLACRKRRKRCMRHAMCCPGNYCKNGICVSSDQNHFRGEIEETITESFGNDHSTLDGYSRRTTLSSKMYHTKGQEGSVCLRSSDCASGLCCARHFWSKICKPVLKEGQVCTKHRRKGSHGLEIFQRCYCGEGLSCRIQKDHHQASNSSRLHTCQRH
Epidermal growth factor receptor (Homo sapiens), sequence (P00533 whole entry, looked up): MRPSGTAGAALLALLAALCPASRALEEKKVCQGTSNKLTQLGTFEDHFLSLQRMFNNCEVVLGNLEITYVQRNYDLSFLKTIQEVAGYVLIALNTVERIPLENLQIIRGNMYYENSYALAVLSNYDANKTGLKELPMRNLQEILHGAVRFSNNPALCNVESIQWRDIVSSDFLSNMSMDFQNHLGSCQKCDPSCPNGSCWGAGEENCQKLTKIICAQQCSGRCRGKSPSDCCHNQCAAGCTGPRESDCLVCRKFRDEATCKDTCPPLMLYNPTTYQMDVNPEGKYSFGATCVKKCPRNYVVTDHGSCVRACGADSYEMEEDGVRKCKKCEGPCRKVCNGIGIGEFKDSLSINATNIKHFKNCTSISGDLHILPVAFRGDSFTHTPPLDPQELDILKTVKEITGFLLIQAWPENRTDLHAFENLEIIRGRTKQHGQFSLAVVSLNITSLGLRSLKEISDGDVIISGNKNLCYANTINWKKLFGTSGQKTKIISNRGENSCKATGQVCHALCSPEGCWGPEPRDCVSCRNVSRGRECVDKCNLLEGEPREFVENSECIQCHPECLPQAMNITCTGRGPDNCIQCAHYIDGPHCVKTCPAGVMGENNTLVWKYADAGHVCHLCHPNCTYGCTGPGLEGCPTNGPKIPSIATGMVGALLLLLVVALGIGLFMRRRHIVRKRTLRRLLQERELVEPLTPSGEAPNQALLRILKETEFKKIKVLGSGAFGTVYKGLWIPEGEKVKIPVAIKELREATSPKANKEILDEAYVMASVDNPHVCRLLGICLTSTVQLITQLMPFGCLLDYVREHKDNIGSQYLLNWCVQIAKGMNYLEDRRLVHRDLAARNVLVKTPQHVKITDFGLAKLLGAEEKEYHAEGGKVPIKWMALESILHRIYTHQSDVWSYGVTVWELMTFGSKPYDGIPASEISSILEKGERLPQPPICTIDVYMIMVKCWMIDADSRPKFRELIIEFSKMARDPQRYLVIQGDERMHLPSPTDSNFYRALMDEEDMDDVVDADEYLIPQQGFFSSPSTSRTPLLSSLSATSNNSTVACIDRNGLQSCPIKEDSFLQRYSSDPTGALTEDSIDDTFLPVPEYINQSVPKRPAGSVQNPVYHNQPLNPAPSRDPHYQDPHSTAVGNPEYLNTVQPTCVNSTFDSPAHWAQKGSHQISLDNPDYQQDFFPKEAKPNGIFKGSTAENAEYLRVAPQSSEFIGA
Fibroblast growth factor 10 (Homo sapiens), sequence (O15520 whole entry, looked up): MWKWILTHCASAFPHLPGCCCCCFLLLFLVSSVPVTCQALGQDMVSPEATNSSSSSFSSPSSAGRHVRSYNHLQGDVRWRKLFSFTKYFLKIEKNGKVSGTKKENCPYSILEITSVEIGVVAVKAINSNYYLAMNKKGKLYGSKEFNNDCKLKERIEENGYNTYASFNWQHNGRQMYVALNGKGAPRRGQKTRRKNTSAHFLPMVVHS
Left-right determination factor 2 (Homo sapiens), sequence (O00292 whole entry, looked up): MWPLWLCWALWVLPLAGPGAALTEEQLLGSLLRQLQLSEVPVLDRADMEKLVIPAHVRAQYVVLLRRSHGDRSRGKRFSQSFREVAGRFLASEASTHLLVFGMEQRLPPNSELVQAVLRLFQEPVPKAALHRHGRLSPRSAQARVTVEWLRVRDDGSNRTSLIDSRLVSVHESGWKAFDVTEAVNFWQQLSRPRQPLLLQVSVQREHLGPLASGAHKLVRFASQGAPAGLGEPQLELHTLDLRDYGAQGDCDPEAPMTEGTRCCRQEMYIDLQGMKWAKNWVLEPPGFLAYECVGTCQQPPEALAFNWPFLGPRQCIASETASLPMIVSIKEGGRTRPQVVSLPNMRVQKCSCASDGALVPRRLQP
Torsin-1A-interacting protein 1 (Homo sapiens), sequence (Q5JTV8 whole entry, looked up): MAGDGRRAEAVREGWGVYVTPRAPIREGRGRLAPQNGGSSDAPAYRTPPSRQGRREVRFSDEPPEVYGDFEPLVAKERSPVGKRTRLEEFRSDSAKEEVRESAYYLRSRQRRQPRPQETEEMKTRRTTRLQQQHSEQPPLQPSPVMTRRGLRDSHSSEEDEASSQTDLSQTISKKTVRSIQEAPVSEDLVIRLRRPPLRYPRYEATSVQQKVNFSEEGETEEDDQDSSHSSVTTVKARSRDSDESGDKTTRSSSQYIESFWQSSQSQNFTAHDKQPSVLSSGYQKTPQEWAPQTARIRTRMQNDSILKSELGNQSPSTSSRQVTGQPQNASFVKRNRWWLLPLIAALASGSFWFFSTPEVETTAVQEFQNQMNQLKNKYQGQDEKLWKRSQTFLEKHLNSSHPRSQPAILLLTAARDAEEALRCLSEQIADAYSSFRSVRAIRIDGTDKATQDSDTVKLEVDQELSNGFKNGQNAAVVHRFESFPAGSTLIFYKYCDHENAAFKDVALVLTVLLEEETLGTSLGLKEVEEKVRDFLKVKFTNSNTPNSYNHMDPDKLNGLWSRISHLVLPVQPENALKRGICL
Follistatin-related protein 3 (Homo sapiens), sequence (O95633 whole entry, looked up): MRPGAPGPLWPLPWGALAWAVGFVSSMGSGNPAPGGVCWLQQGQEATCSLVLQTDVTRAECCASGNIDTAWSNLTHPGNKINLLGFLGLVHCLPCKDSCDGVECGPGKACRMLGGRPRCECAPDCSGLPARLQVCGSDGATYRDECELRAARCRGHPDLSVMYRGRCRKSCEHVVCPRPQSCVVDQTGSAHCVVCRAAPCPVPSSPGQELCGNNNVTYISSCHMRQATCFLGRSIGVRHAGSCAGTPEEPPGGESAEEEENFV

Compound	composite z-score [1]	composite z-score [2]	composite z-score [3]	z-score [4]	composite z-score [5]	composite z-score [6]	composite z-score [7]	composite z-score [8]	composite z-score [9]	composite z-score [10]	composite z-score [11]	z-score [12]	composite z-score [13]	composite z-score [14]	composite z-score [15]	composite z-score [16]	composite z-score [17]	composite z-score [18]	composite z-score [19]	composite z-score [20]
COc1cccc(-c2cccc(=O)o2)c1	1.37	0.956	0.513	0.742 (inactive)	0.423	-0.21	0.482	0.148	0.143	1.15	-1.17	0.473	0.361	-0.753	-0.454	0.153	0.475	0.192	0.628	0.141
COC(=O)C[C@H]1O[C@]2(C(=O)N(C)c3ccccc32)[C@@H](C)[C@@H]1[Si](C)(C)F	-0.0042	-0.113	-0.583	-1.8 (inactive)	0.96	0.557	0.616	0.774	0.695	0.369	0.882	0.0456	0.392	0.0461	-0.389	-0.0472	0.23	-0.357	0.239	-0.0089
COc1ccc(-c2cc3c(c(-c4ccc(Oc5ccccc5)cc4)n2)[Si](C(C)C)(C(C)C)OC3)cn1	-0.207	-0.242	-0.262	0.00906 (inactive)	-0.0354	-0.175	-0.0425	0.148	0.0989	0.365	-0.419	-1.15	-0.123	-0.266	0.211	-0.206	-0.0553	-0.224	-0.286	0.199
COCCCNC(=O)[C@@]1(C)c2ccccc2C(=O)N(C(C)C)[C@H]1c1ccc(CO)cc1	0.572	0.174	0.343	-0.373 (inactive)	0.555	0.497	0.517	0.861	0.888	0.531	0.761	-0.659	0.577	-0.342	-0.574	-0.152	-0.01	-0.0247	0.999	0.547
O=C1C[C@@](C(=O)NC2CC2)(c2ccc([N+](=O)[O-])cc2)[C@@H](c2ccc(CO)cc2I)N1C1CCCCC1	1.02	0.666	-0.0524	-0.497 (inactive)	1.19	0.931	0.414	1.25	0.486	0.245	1.43	-1.97	0.434	0.581	-0.183	-0.101	0.0756	0.217	0.388	1.24
CCCc1cc2c(n1Cc1cc(F)cc(F)c1)C(C)C1CN(C(=O)c3ccccc3)C(C)(C(=O)OC)C21 (stereo not given)	1.01	1.28	1.33	-3.1 (inactive)	1.21	1.07	0.0159	0.899	0.215	1.27	1.35	-2.24	0.225	2.31	0.813	0.36	-0.148	0.363	2.6	2.34
CC(C)C(=C=CC[C@H](O)c1ccc(OCCO)cc1)CCO	1.42	0.0229	0.0152	0.0477 (inactive)	0.835	0.145	0.0098	0.842	0.296	0.943	1.39	-0.119	0.131	0.219	-0.729	-0.0107	0.163	0.508	0.828	0.663
O=C1c2ccccc2[C@](Cc2ccccc2I)(C(=O)NCC(F)(F)F)[C@H](c2ccc(CO)cc2)N1Cc1ccccc1Cl	1.4	-0.0951	0.502	-0.504 (inactive)	0.588	0.539	0.0527	0.923	-0.19	0.41	1.41	-0.798	-0.141	1.03	0.512	-0.0472	0.0632	-0.239	0.208	0.918
COc1cc2c(cc1OC)CN(C(=O)[C@H]1[C@@H]3C(=O)O[C@@H](c4ccccc4)[C@@H](c4ccccc4)N3[C@@H](c3ccc(O)cc3)[C@]13C(=O)Nc1ccc(C#CCCO)cc13)CC2	0.957	0.0325	0.481	0.0673 (inactive)	0.398	0.0837	-0.0179	0.249	-0.0546	0.224	1.4	-0.838	-0.0265	0.382	0.0412	-0.0403	-0.0553	-0.472	0.469	1.04
COc1ccc([C@H]2OC[C@@H]3C[C@@H](Cc4ccccc4)C(=O)N32)cc1	0.143	-0.191	-0.435	0.247 (inactive)	1.3	0.228	0.424	0.821	0.326	-0.0187	-0.235	-0.859	0.311	-0.05	-0.317	-0.0203	-0.0146	-0.0273	0.53	-0.429
COC(=O)[C@@]1(Cc2ccc(OC)cc2)[C@H]2c3cc(C(=O)N(C)C)n(CCc4ccccn4)c3C[C@H]2CN1C(=O)c1ccccc1	0.566	1.62	1.41	0.317 (inactive)	0.286	-0.133	-0.011	0.0285	-0.586	0.937	0.263	-0.845	-0.288	0.993	0.93	0.675	1.31	0.854	1.01	0.248
COC(=O)[C@@]1(Cc2ccccc2)[C@H]2c3cc(C(=O)N4CCCC4)n(Cc4ccc(S(C)(=O)=O)cc4)c3C[C@H]2CN1C(=O)c1ccccc1	0.525	1.52	1.03	-1.18 (inactive)	0.387	1.18	0.679	0.94	0.222	1.3	0.97	-2.02	0.711	2.61	1.35	-0.0965	-0.34	-0.232	1.86	0.863
